# Reference: PubChem BioAssay (NCATS)
# Results filed as inconclusive are left out. Entries that show only a call come without a potency. The source made the active and inactive calls. Unless noted, calls come from the whole dose curve; as a rule, active = well fitted curve in the direction sought with a large enough effect; inconclusive = small, poorly fitted or top-dose-only effect, or another doubt; inactive = no such curve, though single readings can be large; an effect the other way counts as inactive or inconclusive. *1 amine or outer side, *2 acyl side, *3 side chain or, on linkers, in order; H or OH if unused. Where a SMILES comes first, the peptide text is derived from it. [ ]: non-standard residue; d: D form. X7 = O=C([C@@H](CC(O)CCl)O[*:1])[*:2]; aIle = CC[C@@H](C)[C@H](N)C(=O)O; NMeV = CN[C@H](C(=O)O)C(C)C; NMeA = CN[C@@H](C)C(=O)O; βAla = NCCC(=O)O
# Experiments:
# [1] = P-glycoprotein substrates identified in KB-8-5-11 adenocarcinoma cell line, qHTS therapeutic library screen (AID 1346987); note: nearly all actives have a fitted effect of over 65% in size; note: potency is the fitted concentration of half-maximal effect
# How it was run: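 P-gp-mediated resistance screen: KB-8-5-11 cells treated 72 h with compounds in dose-response. CellTiter-Glo viability.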
# [2] = biological target: Calcium and integrin-binding protein 1 (Homo sapiens) (UniProt Q99828); assay: Primary qHTS for Identification of Calcium Integrin Binding Protein 1 (CIB1) Competitor (AID 1508620);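 note: GST tagged CIB1 binding a fluorescein labelled alphaIIb integrin peptide tracer; top concentration of the series differs between compounds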
# Calcium and integrin-binding protein 1 (Homo sapiens), sequence (Q99828 whole entry, looked up): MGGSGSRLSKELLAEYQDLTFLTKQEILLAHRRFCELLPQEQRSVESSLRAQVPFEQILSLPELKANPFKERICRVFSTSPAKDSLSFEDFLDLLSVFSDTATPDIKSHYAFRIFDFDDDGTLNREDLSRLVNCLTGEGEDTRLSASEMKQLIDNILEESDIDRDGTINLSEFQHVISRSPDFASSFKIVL
# How it was run: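 CIB1-GST (1 uM final) and compound incubated 15 min at room temperature before adding FITC-alphaIIb peptide tracer (100 nM final). Competition for binding read by fluorescence polarization (ex 480, em 540) after another 15 min at room temperature.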
# [3] = Primary redox qHTS assay for identification of artifact compounds. (AID 1845223)
# How it was run: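 Amplex Red (25 uM) and HRP (250 mU/mL) in HBSS, with compounds for 15 min, then 250 uM DTT for 30 min, room temperature, dark. Fluorescence 525/598 nm read; normalized to DMSO and 10 uM DA3003; Hill fit.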
# HACAT = assay: qHTS assay to identify novel small-molecules to repurpose for Merkel cell carcinoma treatment (AID 1296009); settings: MCC and control cell lines, CellTiter-Glo viability, 72 h; at 44.8 µM (top of the series) unless noted; note: nearly all actives have a fitted effect of over 60% in size
# How it was run: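 After compound transfer in DMSO, plates were kept 72 hr at 37 degree celsius. Luminescent ATP signal from CellTiter-Glo served as viability measure, normalized against DMSO and no-cell controls.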
# CAOV3 = assay: Primary qHTS to identify gynecologic anti-cancer compounds using libraries of approved drugs and bioactive compounds (AID 1345084); settings: Gynecologic cancer cell panel viability, ATPlite luminescence, 48 h; series mostly up to 57.5 µM; note: nearly all actives have a fitted effect of over 55% in size; note: potency is the fitted concentration of half-maximal effect
# How it was run: (§1)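 Five-point cytotoxicity, 48 h drug exposure at 37 C, 5% CO2, on cells seeded 16 h beforehand. ATP content read by ATPlite luminescence.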
# HeLa = assay: as above; settings: Gynecologic cancer cell panel viability, ATPlite luminescence, 48 h; series mostly up to 57.5 µM
# How it was run: as §1
# JEG-3 = assay: as above; settings: Gynecologic cancer cell panel viability, ATPlite luminescence, 48 h; series mostly up to 57.5 µM
# How it was run: as §1
# [4] = system: Zika virus NS2B-NS3 protease (unlinked complex); assay: Primary screen GU Rhodamine qHTS for Zika virus inhibitors: Unlinked NS2B-NS3 protease assay (AID 1347159); note: nearly all actives have a fitted effect of over 60% in size
# How it was run: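 Compounds, tested up to 114 microM, were incubated for 15 minutes with 25 nM unlinked NS2B-NS3 protease at pH 8.0. Cleavage of 1.5 microM Rhodamine110 substrate was then followed by fluorescence for 15 minutes.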
# [5] = biological target: Cytochrome P450 2D6 (Homo sapiens) (UniProt P10635); assay: Cytochrome P450 family 2 subfamily D member 6 (CYP2D6) small molecule antagonists: luciferase biochemical (cell-free) qHTS assay (AID 1645840; active = well fitted curve in the direction sought with a large enough effect in the repeat runs; an effect the other way counts as inactive or inconclusive; note: nearly all actives have a fitted effect of over 55% in size)
# Cytochrome P450 2D6 (Homo sapiens), sequence (P10635 whole entry, looked up): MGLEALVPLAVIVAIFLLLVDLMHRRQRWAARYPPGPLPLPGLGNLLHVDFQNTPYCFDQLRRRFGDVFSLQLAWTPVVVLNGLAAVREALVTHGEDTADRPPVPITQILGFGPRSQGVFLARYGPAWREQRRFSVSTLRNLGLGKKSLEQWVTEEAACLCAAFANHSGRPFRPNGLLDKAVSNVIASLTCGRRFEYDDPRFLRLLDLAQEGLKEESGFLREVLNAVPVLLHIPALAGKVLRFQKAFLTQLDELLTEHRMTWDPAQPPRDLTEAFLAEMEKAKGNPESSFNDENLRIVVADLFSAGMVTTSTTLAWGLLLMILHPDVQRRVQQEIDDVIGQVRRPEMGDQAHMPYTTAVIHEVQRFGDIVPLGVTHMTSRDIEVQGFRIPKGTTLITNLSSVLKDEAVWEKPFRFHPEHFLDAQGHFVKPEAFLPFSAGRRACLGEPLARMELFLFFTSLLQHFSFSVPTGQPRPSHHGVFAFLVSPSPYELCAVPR
# How it was run: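 P450-Glo luminescent screen: recombinant CYP2D6 enzyme–proluciferin substrate mix preincubated with compound 10 min at room temperature, then NADPH regeneration added for 1 h at room temperature. Detection reagent added for 20 min; luciferin light read as relative luminescence units.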
# [6] = biological target: Cytochrome P450 2C9 (Homo sapiens) (UniProt P11712); assay: Cytochrome P450 family 2 subfamily C member 9 (CYP2C9) small molecule antagonists: luciferase biochemical (cell-free) qHTS assay (AID 1645842; active = well fitted curve in the direction sought with a large enough effect in the repeat runs; an effect the other way counts as inactive or inconclusive; note: nearly all actives have a fitted effect of over 55% in size; note: potency is the fitted concentration of half-maximal effect)
# Cytochrome P450 2C9 (Homo sapiens), sequence (P11712 whole entry, looked up): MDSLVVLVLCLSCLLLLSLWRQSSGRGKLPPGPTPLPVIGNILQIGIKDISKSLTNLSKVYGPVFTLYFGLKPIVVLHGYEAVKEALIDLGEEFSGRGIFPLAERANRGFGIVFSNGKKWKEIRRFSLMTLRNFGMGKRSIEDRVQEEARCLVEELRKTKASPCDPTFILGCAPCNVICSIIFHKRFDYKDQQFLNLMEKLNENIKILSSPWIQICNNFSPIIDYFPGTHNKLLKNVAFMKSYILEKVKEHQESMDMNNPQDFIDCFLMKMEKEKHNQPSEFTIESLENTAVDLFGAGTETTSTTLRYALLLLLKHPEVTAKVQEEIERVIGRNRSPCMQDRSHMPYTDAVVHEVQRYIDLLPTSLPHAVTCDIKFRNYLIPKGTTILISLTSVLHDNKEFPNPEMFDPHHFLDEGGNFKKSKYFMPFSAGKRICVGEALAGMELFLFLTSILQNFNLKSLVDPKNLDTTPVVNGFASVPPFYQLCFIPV
# How it was run: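 Luminescence, after 20 min with luciferin detection reagent, reflected CYP2C9 turnover during a 1 h NADPH-driven reaction at 37C. Enzyme-substrate mix contained 0.4% bovine serum albumin and was preincubated with compound 10 min at room temperature.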
# SKOV3 = assay: Primary qHTS to identify gynecologic anti-cancer compounds using libraries of approved drugs and bioactive compounds (AID 1345084); settings: Gynecologic cancer cell panel viability, ATPlite luminescence, 48 h; series mostly up to 57.5 µM; note: nearly all actives have a fitted effect of over 55% in size; note: potency is the fitted concentration of half-maximal effect
# How it was run: as §1
# KB-3-1 = assay: Cytotoxic Profiling of Annotated Libraries Using Quantitative High-Throughput Screening (AID 1296008); settings: Five cell lines viability, CellTiter-Glo ATP luminescence, 48-72 h; max response: stronger effect = lower value; note: nearly all actives have a fitted effect of over 60% in size; note: potency is the fitted concentration of half-maximal effect
# How it was run: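 Cytotoxicity was measured as CellTiter-Glo ATP luminescence, read after 10 min at room temperature. Compound treatment of the cells lasted 48 or 72 hr at 37 degrees Celsius in a qHTS format.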
# [7] = P-glycoprotein substrates identified in KB-3-1 adenocarcinoma cell line, qHTS therapeutic library screen (AID 1346986); note: nearly all actives have a fitted effect of over 60% in size
# How it was run: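 Counter-screen: cherry-picked hits retested in the KB pair and in HEK-293 pcDNA/MDR-19 cells ± tariquidar. Primary screen used 72 h CellTiter-Glo viability in KB-3-1 and KB-8-5-11.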
# [8] = biological target: Catechol O-methyltransferase (Homo sapiens) (UniProt P21964); assay: Confirmatory Screen for Target Class Profiling of Small Molecule Inhibitors of Methyltransferases (AID 1745852); settings: MTase-Glo luminescence, SAH detection, recombinant enzyme; measured here: COMT max response; stronger effect = lower value
# Catechol O-methyltransferase (Homo sapiens), sequence (P21964 whole entry, looked up): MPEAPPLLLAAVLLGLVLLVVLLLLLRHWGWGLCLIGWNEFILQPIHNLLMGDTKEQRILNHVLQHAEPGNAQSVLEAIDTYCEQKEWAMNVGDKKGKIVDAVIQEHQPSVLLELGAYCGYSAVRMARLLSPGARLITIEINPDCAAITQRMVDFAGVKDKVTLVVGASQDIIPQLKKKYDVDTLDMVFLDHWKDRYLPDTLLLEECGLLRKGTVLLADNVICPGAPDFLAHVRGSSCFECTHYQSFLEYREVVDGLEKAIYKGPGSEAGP
# [9] = biological target: Guanidinoacetate N-methyltransferase (Homo sapiens) (UniProt Q14353); assay: as above; settings: activity change, negative = inhibition: at 57.3 µM (top of the series) unless noted
# [10] = biological target: Nicotinamide N-methyltransferase (Homo sapiens) (UniProt P40261); assay: as above; settings: MTase-Glo luminescence, SAH detection, recombinant enzyme; measured here: NNMT max response; stronger effect = lower value
# Nicotinamide N-methyltransferase (Homo sapiens), sequence (P40261 whole entry, looked up): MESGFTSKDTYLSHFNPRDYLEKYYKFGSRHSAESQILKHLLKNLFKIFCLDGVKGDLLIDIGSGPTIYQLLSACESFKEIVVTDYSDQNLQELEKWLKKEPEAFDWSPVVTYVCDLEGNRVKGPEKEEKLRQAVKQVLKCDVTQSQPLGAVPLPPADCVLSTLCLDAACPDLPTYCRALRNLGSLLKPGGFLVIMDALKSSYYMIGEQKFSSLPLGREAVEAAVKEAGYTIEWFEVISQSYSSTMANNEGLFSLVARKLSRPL
# [11] = Cytotoxicity counterscreen for inhibitors of SARS-CoV-2 cell entry (AID 1645845; calls by dose curve; note: nearly all actives have a fitted effect of over 50% in size)
# How it was run: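 48 h compound treatment (after 1 h preincubation), HEK293-ACE2 cells, 37 C/5% CO2; ATP luminescence endpoint; normalized to cell wells and media blanks.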
# [12] = Primary qHTS to identify inhibitors of SARS-CoV-2 cell entry (AID 1645846; calls by dose curve; note: nearly all actives have a fitted effect of over 45% in size); settings: activity change, negative = inhibition: at 57.1 µM (top of the series) unless noted
# How it was run: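 Entry measured by luciferase signal 48 h after adding SARS-CoV-2-S pseudotyped MLV particles to HEK293-ACE2 cells preincubated 1 h with compounds. Normalisation: bald particles and spike particles.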
compound,measurement,setting,value
CCC1NC(=O)C2C(Cl)C(Cl)CN2C(=O)C(CC)NC(=O)CC(c2ccccc2)NC(=O)C(CO)NC1=O (stereo not drawn),Potency,[1],inactive
same,Potency,[2],inactive
same,Potency,[3],inactive
same,outcome,HACAT,inactive [at 17.4 µM]
same,Potency,CAOV3,inactive
same,Potency,HeLa,inactive
same,Potency,JEG-3,inactive
NC(=O)c1ncn2c1CN=C(c1ccccc1Br)c1cc(F)ccc1-2,Potency,[1],inactive
same,Potency,[4],inactive
same,Potency,[5],inactive
same,Potency,[6],inactive
same,Potency,[3],inactive
same,Potency,CAOV3,inactive
same,Potency,HeLa,inactive
same,Potency,JEG-3,inactive
same,Potency,SKOV3,inactive
CC1(C)C(=O)N(c2ccc(C#N)c(C(F)(F)F)c2)C(=O)N1CCCCO,Potency,[1],inactive
same,Potency,[4],inactive
same,Potency,[5],inactive
same,Potency,[3],inactive
same,Potency,CAOV3,inactive
same,Potency,JEG-3,inactive
same,Potency,SKOV3,inactive
C=C1C[C@]2(O)[C@@]3(C)CCC(=O)C(C)(C)C3=C(O)C(=O)[C@@]2(C)[C@@H]2C(=O)O[C@@](C)(C(=O)OC)C(=O)[C@@]12C,Potency,[1],inactive
same,Potency,[2],inactive
same,max response,KB-3-1,1.74% (inactive)
same,Potency,CAOV3,inactive
same,Potency,HeLa,inactive
same,Potency,JEG-3,inactive
same,Potency,SKOV3,inactive
C=C(CO)C(=O)O[C@H]1CC(=C)[C@@H]2C[C@H](O)C(=C)[C@@H]2[C@H]2OC(=O)C(=C)[C@@H]21,Potency,[7],inactive
same,Potency,[1],inactive
same,Potency,[2],inactive
same,activity,[8],-80.9%
same,"activity change, negative = inhibition",[9],-4.37%
same,activity,[10],-6.26%
same,Potency,[3],inactive
same,outcome,KB-3-1,inactive
same,Potency,CAOV3,inactive
same,Potency,HeLa,inactive
same,Potency,JEG-3,inactive
same,Potency,SKOV3,inactive
C[C@]12CC[C@H](O)C[C@H]1CC[C@@H]1[C@@H]2[C@H](O)C[C@]2(C)[C@@H](c3ccc(=O)oc3)CC[C@]12O,Potency,[1],51.7 nM (active)
same,Potency,[3],inactive
same,Potency,KB-3-1,51.7 nM (active)
same,Potency,CAOV3,100 nM (active)
same,Potency,HeLa,112 nM (active)
same,Potency,JEG-3,inactive
Cc1sc2c(c1C)C(c1ccc(Cl)cc1)=NC(CC(=O)Nc1ccc(O)cc1)c1nnc(C)n1-2 (stereo not drawn),Potency,[2],inactive
same,Potency,[5],inactive
same,Potency,[11],inactive
same,"activity change, negative = inhibition",[12],-87.5%
same,Potency,[3],inactive
same,Potency,JEG-3,inactive
same,Potency,SKOV3,3160 nM (active)
COC1C(O)C(C)OC(OC2C(CO)O[C@@H](O[C@@H]3CC4CCC5C(CC[C@]6(C)[C@@H](C7=CC(=O)OC7)CC[C@]56O)[C@@]4(C)[C@H](OC(C)=O)C3)C(O)C2O)C1O (stereo partly drawn),Potency,[1],2730 nM (active)
same,Potency,[2],inactive
same,Potency,HeLa,10000 nM (active)
CC[C@@H](C)[C@@H]1NC(=O)[C@@H]2CCCN2C(=O)[C@@H](CC(O)CCl)OC(=O)CCNC(=O)[C@H](C)N(C)C(=O)[C@H](C(C)C)N(C)C1=O (stereo partly drawn) (cyclo([NMeA][βAla][X7]P[aIle][NMeV])),Potency,[1],inactive
same,Potency,[4],inactive
same,Potency,[2],inactive
same,Potency,[3],inactive
same,Potency,CAOV3,3160 nM (active)
same,Potency,JEG-3,inactive
CC[C@@]1(O)C(=O)OCc2c1cc1n(c2=O)Cc2cc3c(OC)cccc3nc2-1,Potency,[1],805 nM (active)
same,Potency,[4],inactive
same,Potency,[2],inactive
same,Potency,KB-3-1,1280 nM (active)
same,Potency,SKOV3,447 nM (active)
CN1CCN(c2nc3ccccc3nc2Cl)CC1,Potency,[7],inactive
same,Potency,[1],inactive
same,Potency,[4],inactive
same,Potency,[2],inactive
same,Potency,[3],inactive
same,outcome,KB-3-1,inactive
same,Potency,CAOV3,inactive
same,Potency,JEG-3,inactive
N#Cc1ccc([C@H]2CCCC[C@H]2O)cc1C(F)(F)F,Potency,[1],inactive
same,Potency,[4],inactive
same,Potency,[2],inactive
same,Potency,[6],26800 nM (active)
same,Potency,[3],inactive
same,Potency,CAOV3,inactive
same,Potency,HeLa,inactive
same,Potency,JEG-3,inactive
C[C@@H]1C[C@@H](O)[C@]2(O)O[C@@H]3C[C@@]4(C=O)C(CC[C@@H]5C4CC[C@]4(C)[C@@H](C6=CC(=O)OC6)CC[C@]54O)C[C@H]3O[C@@H]2O1 (stereo partly drawn),Potency,[4],inactive
same,Potency,[2],inactive
same,Potency,[3],inactive
same,Potency,KB-3-1,100 nM (active)
same,Potency,JEG-3,inactive
CN1C[C@@H]2CN(c3ccc(-c4ccccc4)nn3)C[C@@H]2C1,Potency,[1],inactive
same,Potency,[4],inactive
same,Potency,[2],inactive
same,Potency,[5],inactive
same,Potency,[3],inactive
same,Potency,CAOV3,inactive
same,Potency,HeLa,inactive
same,Potency,JEG-3,inactive
same,Potency,SKOV3,inactive
COC(=O)C1=COC(C)C2CN3CCC4(C(=O)Nc5ccccc54)C3CC12 (stereo not drawn),Potency,[4],inactive
same,Potency,[3],inactive
same,Potency,CAOV3,inactive
same,Potency,HeLa,inactive
same,Potency,JEG-3,inactive
same,Potency,SKOV3,inactive
CC(C)[C@H]1OC(=O)[C@H](Cc2ccccc2)N(C)C(=O)[C@@H](C(C)C)OC(=O)[C@H](Cc2ccccc2)N(C)C(=O)[C@@H](C(C)C)OC(=O)[C@H](Cc2ccccc2)N(C)C1=O,Potency,[1],4850 nM (active)
same,Potency,CAOV3,inactive
same,Potency,JEG-3,inactive
